Entries with a potency or affinity are not part of this list. Calls of active or inactive are those of the source. The rule behind the calls is not given here.
Test: host cell cytotoxicity of antiviral hits, dose response, cytotoxicity control for West Nile virus antiviral project, secondary assay (AID 1650)
Conditions: Mammalian host cell viability, cytotoxicity counter-screen; series mostly up to 10 µM
With `COc1ccccc1NC(=O)N1CCn2c(nc3ccccc32)C1` the outcome was “inactive”. In the case of `O=C(CCN1C(=O)/C(=C/c2ccccc2F)SC1=S)NCCc1ccc(O)cc1`, the outcome is reported as “inactive”. For `Cc1cccc(OCC(O)Cn2c(=N)n(CCN3CCCCC3)c3ccccc32)c1` (stereo not given), the outcome was “inactive”. In the case of `COc1ccccc1CN1CCC(CNS(=O)(=O)c2cc(-c3onc(C)c3C)ccc2OC)CC1`, the outcome is reported as “inactive”. In the case of `CC(=O)Oc1ccc(-c2ccc(C(=O)OCC(=O)N(C)CC(=O)Nc3ccccc3Cl)cc2)cc1`, the outcome is reported as “inactive”. In the case of `Cc1ccc(-c2cc(C(=O)NCCCN3CCCC3)c3ccccc3n2)cc1C`, the outcome is reported as “inactive”. With `CCN1CCN(Cc2ccc(NC(=O)c3ccc(C)c(NC(=O)N4CCNC4=O)c3)cc2C(F)(F)F)CC1` the outcome was “inactive”. For `Cc1ccc(-c2cc(C(=O)N(C)Cc3cnn(C)c3C)c3cc(Br)ccc3n2)cc1`, the outcome was “inactive”. With `Cc1ccc(S(=O)(=O)N2CCCC2C(=O)Oc2ccccc2)cc1` (stereo not given) the outcome was “inactive”. With `O=C1OC(N2CCN(Cc3ccccc3)CC2)c2ccccc21` (stereo not given) the outcome was “inactive”. For `CN1CCN(Cc2nc3ccccc3c(=O)n2Cc2nc(-c3ccccc3F)cs2)CC1`, the outcome was “inactive”. With `CCCC1(c2ccccc2)NC(=O)N(CC(=O)Nc2sc(-c3ccccc3)cc2C(=O)OCC)C1=O` (stereo not given) the outcome was “inactive”. In the case of `CCOC(=O)c1nn(-c2ccccc2)c2nc(-c3ccc(OC)cc3)c(C#N)c(=O)n12`, the outcome is reported as “inactive”. In the case of `COc1ccccc1NS(=O)(=O)c1cccc(NC(=O)Nc2ccc(Cl)cc2)c1`, the outcome is reported as “inactive”. With `Cn1cc([N+](=O)[O-])c(C(=O)Nc2ccn(C34CC5CC(CC(C5)C3)C4)n2)n1` the outcome was “inactive”. With `O=c1c(-c2ccccc2)c1-c1ccccc1` the outcome was “inactive”. With `Cn1c(N/N=C/c2c[nH]c3ccccc23)nc2ccccc21` the outcome was “inactive”. In the case of `COc1ccc(CNCCC(c2ccc(OC(C)C)cc2)c2ccccc2OC)cc1OC` (stereo not given), the outcome is reported as “inactive”. With `CCCN(CC(=O)Nc1cccc(Br)c1)CC(=O)Nc1ccc(F)c(F)c1F` the outcome was “inactive”. For `CCCC12CN3CC(C)(CN(C1)C3c1ccc(OC(C)C)cc1)C2=O` (stereo not given), the outcome was “inactive”. With `CCN(CC)CCCNc1nc(-c2ccccc2)nc2ccccc12` the outcome was “inactive”. With `O=C(CN1C(=O)/C(=C/c2ccc(C(F)(F)F)cc2)Sc2ccccc21)NCCCN1CCOCC1` the outcome was “inactive”. In the case of `COc1cc(C=Nc2c(C)cc(C)cc2C)ccc1OC(C)=O`, the outcome is reported as “inactive”. For `CC/C(=C(\c1ccc(O)cc1)c1ccc(OCCN(C)C)cc1)c1ccccc1`, the outcome was “inactive”. For `COc1ccc(NC(=S)Nc2ccc3nsnc3c2)cc1`, the outcome was “inactive”. In the case of `Cc1cc(C)cc(OC(=O)CS(=O)c2ccc(C(F)(F)F)cc2[N+](=O)[O-])c1` (stereo not given), the outcome is reported as “inactive”. In the case of `Cc1ccc(CN(Cc2cc3cccc(C)c3[nH]c2=O)C(=S)NCCCN(C)C)cc1`, the outcome is reported as “inactive”. With `N#Cc1cc(-c2ccc(Cl)cc2)cnc1Sc1ccc(F)cc1` the outcome was “inactive”. With `COc1ccc(C2c3c(ncn(CCCO)c3=N)Oc3ccc4ccccc4c32)cc1OC` (stereo not given) the outcome was “inactive”. For `CCN1CCN(C(=S)Nc2ccc3nc(N4CCN(CC)CC4)cc(C)c3c2)CC1`, the outcome was “inactive”. For `C/C(=N\Nc1nnc(-c2ccccc2)c(-c2ccccc2)n1)c1cccc([N+](=O)[O-])c1`, the outcome was “inactive”. With `O=C1c2ccccc2C2=Nc3ccccc3SC(c3ccc(Cl)cc3)C12` (stereo not given) the outcome was “inactive”. With `CN(C)Cc1c(C(=O)N/N=C/c2cccc(OCc3c(F)cccc3Cl)c2)nnn1-c1nonc1N` the outcome was “inactive”. In the case of `O=C(Nc1ccc(F)c(Cl)c1)Nc1ccc(Cl)cn1`, the outcome is reported as “inactive”. For `CCC1CCCCN1CCCNC(=O)c1ccc(/C=C2/Sc3ccccc3NC2=O)cc1` (stereo not given), the outcome was “inactive”. For `C=CCn1c(SCc2csc(-c3ccc(Cl)cc3)n2)nnc1-c1ccccc1OC`, the outcome was “inactive”. For `Cc1ccc(COc2cccc(/C=N/NC(=O)c3nnn(-c4nonc4N)c3C)c2)cc1`, the outcome was “inactive”. With `CCCCOc1ccc(C(=O)N/N=C/c2ccc(OCCN3CCCCC3)c(OC)c2)cc1` the outcome was “inactive”. For `CCN(CC)CCNC(=O)c1ccc(NC(=O)c2cccc(S(=O)(=O)N3c4ccccc4CC3C)c2)cc1` (stereo not given), the outcome was “inactive”. With `CCOC(=O)c1c2c(n(C)c1COC)C(=O)C(=O)c1ccc(Br)cc1-2` the outcome was “inactive”.
